Activity calls are given as the source filed them.

Sequence of Torsin-1A-interacting protein 2 (Homo sapiens) (Q8NFQ8 whole entry, looked up): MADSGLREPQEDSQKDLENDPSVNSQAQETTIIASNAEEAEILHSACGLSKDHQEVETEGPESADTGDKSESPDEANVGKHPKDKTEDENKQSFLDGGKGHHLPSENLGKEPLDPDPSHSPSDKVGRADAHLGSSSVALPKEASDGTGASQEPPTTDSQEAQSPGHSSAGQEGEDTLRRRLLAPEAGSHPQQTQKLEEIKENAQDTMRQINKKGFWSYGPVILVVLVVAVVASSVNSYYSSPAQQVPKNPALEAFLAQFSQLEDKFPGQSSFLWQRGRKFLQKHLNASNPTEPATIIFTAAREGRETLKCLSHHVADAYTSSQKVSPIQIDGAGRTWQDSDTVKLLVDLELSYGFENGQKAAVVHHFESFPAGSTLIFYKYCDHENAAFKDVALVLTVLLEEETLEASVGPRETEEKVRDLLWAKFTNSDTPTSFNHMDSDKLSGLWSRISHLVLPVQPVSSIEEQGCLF

The first assay addresses Torsin-1A-interacting protein 2 (Homo sapiens) (UniProt Q8NFQ8). Put plainly: LULL1 binders on small-molecule microarray, primary screen, cell lysate, human LULL1 lysate, 635/667 nm fluorescence (AID 1092).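 Further: probe is lysate of COS7 cells overexpressing human LULL1; score merges per-feature 667 nm fluorescence with signal-to-noise.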 As to conditions: hLULL1 lysate binding, 635 nm fluorescence, higher = more signal.
On to `C=CCOC(=O)[C@H]1[C@@H]2C(=O)O[C@@H](c3ccccc3)[C@@H](c3ccccc3)N2[C@@H](c2ccc(OCCOC(=O)[C@@H]3C[C@@H]4C(=O)N5CCC[C@H]5C(=O)N4[C@@H]3c3cccc(OCCO)c3)cc2)[C@]12C(=O)Nc1ccccc12`, for which the composite z-score turned out to be 2.64.

`C#CCN(CC=C(C)C)[C@H](CO)c1ccccc1` showed a composite z-score of 0.0196.

The compound `C=C[C@H](COC(C)=O)N(C(=O)OC(C)(C)C)S(=O)(=O)c1ccc(Br)cc1` registered a composite z-score of 0.597.

On to `COc1ccc(C(O)C2C=CC3C(=O)N(c4ccccc4)C(=O)C3N2Nc2ccccc2F)cc1OCc1ccccc1` (centres undefined), for which the composite z-score turned out to be 2.94.

The compound `CCOC(=O)C1=CCC(c2ccc(C)cc2)N(S(=O)(=O)c2ccc(C)cc2)C1` (centres undefined) displayed a composite z-score of 1.69.

In turn, `COCC(=C=CC[C@H](O)c1ccccc1OCCO)C[C@H](O)c1cc(Cl)cc(Cl)c1O` registered a composite z-score of 2.7.

Consider `COCCOC(=O)N1C(=O)[C@@]2(c3cc(C#CC4=CCCCC4)ccc31)[C@H](C(=O)Nc1nc3ccccc3s1)[C@H]1C(=O)O[C@H](c3ccccc3)[C@H](c3ccccc3)N1[C@@H]2c1ccccc1OCCO`, for which the composite z-score amounted to 2.15.

For the compound `CC(C)C[C@@H]1NC(=O)[C@H]2C[C@@H](C(=O)NCCCCCCN)[C@@H](c3ccc(O)cc3)N2C1=O`, the composite z-score amounted to 2.32.

Regarding `COCCCNC(=O)[C@@]1(Cc2ccccc2)N=C(c2ccc(OCCCO)cc2)O[C@H]1c1ccccc1`, the composite z-score was 3.36.

Compound `CN(C)C(=O)[C@]1(Cc2ccccc2N=[N+]=[N-])N=C(c2ccc(OCCCO)cc2)O[C@@H]1c1ccccc1` had a composite z-score of 3.02.

The compound `CN1C(=O)C2C=CC(C(O)c3ccccc3)N(Nc3ccccc3)C2C1=O` (centres undefined) gave a composite z-score of 2.71.

Consider `CCOC(=O)C[C@H]1[C@H](OC(=O)Cc2ccc3c(c2)OCO3)[C@@H](NC(=O)c2ccc(-c3ccccc3)cc2)c2cc(OCCCO)ccc2N1C(=O)Cc1ccc(OC)cc1`, for which the composite z-score was found to be 0.826.

The compound `O=C1c2ccccc2[C@](Cc2ccccc2I)(C(=O)NC2CC2)[C@H](c2ccc(CO)cc2)N1C1CCCCC1` showed a composite z-score of 2.38.

`C=CCOC(=O)[C@@H]1[C@H]2C(=O)O[C@H](c3ccccc3)[C@H](c3ccccc3)N2[C@H](c2ccc(OCCOC(=O)[C@@H]3C[C@@H]4C(=O)N5CCC[C@H]5C(=O)N4[C@@H]3c3ccc(O)cc3)cc2)[C@@]12C(=O)Nc1ccc(I)cc12`: the composite z-score stood at 2.55.

System in another assay: not listed separately
Put plainly: E. coli growth modulation, two-sided OD650, primary screen, E. coli filamentation project, strain DRC41, 24 h (AID 1093).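 Further: MC1000 strain lacking acrAB efflux and sulA so SOS filamentation is blocked; test concentration not given here.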 As to conditions: OD650, 24 h, higher = more signal, called active from +8 up or from −8 down.
As for `CCc1oc(CC[C@@H](CO)NC(=O)NCCn2cc(C3(O)CCCCC3)nn2)c(C(=O)OC)c1C(=O)OC`, the z-score is -1.2 (inactive).

With `O=C1C2C=CC(C(O)c3c(F)cccc3Cl)N(Nc3ccccc3)C2C(=O)N1c1ccccc1` (centres undefined), the z-score is 0.063 (inactive).

Turning to `COc1ccc(C(=O)Nc2ccc(CN3C(=O)[C@@]4(O[C@@H](CCO)[C@H]([Si](C)(C)c5ccc(OC)cc5)[C@H]4C)c4ccccc43)cc2)cc1`, the z-score is 0.0243 (inactive).

For the compound `CC(C)c1ccc(NN2C(C(O)c3cc(C(F)(F)F)cc(C(F)(F)F)c3)C=CC3C(=O)N(c4ccccc4)C(=O)C32)cc1` (centres undefined), the z-score is -2.08 (inactive).

Take `CC(=O)NCCCC[C@@H]1NC(=O)[C@@H]2C[C@H](C(=O)NCCCCCCNC(=O)CS)[C@H](c3cccc(OCCO)c3)N2C1=O`: the z-score is -0.329 (inactive).

Consider `O=C1c2ccccc2[C@@]2(Cc3ccccc3N(CCN3CCOCC3)C2=O)[C@H](c2ccc(CO)cc2)N1Cc1ccccc1`, for which the z-score is 0.959 (inactive).

On to `CCCCCN1CC=CC23O[C@@H]4/C=C\CCCOC(=O)C4[C@H]2C(=O)N(C(CO)C(C)C)[C@@H]3C1=O` (some centres undefined), for which the z-score was 1.65 (inactive).

Consider `CN1C(=O)[C@]2(Cc3ccccc3)N=C(c3ccc(OCCCO)cc3)O[C@@H]2c2ccccc21`, for which the z-score was -0.538 (inactive).

On to `COc1ccc(CCNC(=O)[C@@H]2c3ccccc3C(=O)N(C3Cc4ccccc4C3)[C@H]2c2ccc(CO)cc2)cc1`, for which the z-score was -0.141 (inactive).

As to `COc1cc2c(cc1OC)CN(C(=O)[C@H]1[C@@H]3C(=O)O[C@@H](c4ccccc4)[C@@H](c4ccccc4)N3[C@@H](c3ccc(O)cc3)[C@]13C(=O)Nc1ccc(C#CC4=CCCCC4)cc13)CC2`, the z-score was 1.64 (inactive).

On to `CCCC=C(CCC)[C@@H](NS(=O)(=O)c1cccs1)c1ccc(C(=O)OC)cc1`, for which the z-score was -0.0839 (inactive).

As to `C[C@@]1([C@@H](NC(=O)c2ccccc2)c2ccc(-c3ccccc3)cc2)C[C@H]1C1CCCCC1`, the z-score is -1.48 (inactive).

As to `C=CCC(OC(C)=O)[C@@H]1[C@@H](N(Cc2ccc(-c3cccc(C(F)(F)F)c3)o2)C(=O)Cc2ccc(F)cc2)c2cc(OCCCO)ccc2N1C(=O)Cc1ccc(OC)cc1` (some centres undefined), the z-score is -0.0261 (inactive).

For the compound `COC(=O)c1c(CC[C@@H](CO)NC(=O)N[C@@H](C)Cn2cc(C3(O)CCCCC3)nn2)oc(C(C)=O)c1C(=O)OC`, the z-score is -0.338 (inactive).

With `C=CCC(OC(C)=O)[C@@H]1[C@@H](N(Cc2ccc(-c3cccc(C(F)(F)F)c3)o2)C(=O)c2ccc(-c3ccccc3)cc2)c2cc(OCCCO)ccc2N1C(=O)c1ccc(-c2ccccc2)cc1` (some centres undefined), the z-score is -0.801 (inactive).

Consider `COCCOC(=O)N1C(=O)[C@@]2(c3cc(C#Cc4ccc(OC)cc4)ccc31)[C@H](C(N)=O)[C@H]1C(=O)O[C@H](c3ccccc3)[C@H](c3ccccc3)N1[C@@H]2c1ccccc1OCCO`, for which the z-score was 0.071 (inactive).

Turning to `CCN(CC)c1ccc(N2CC=CC34O[C@@H]5/C=C\CCCOC(=O)C5[C@H]3C(=O)N(CCO)[C@@H]4C2=O)cc1` (some centres undefined), the z-score is 0.557 (inactive).

For `CC(C)N1C(=O)[C@@]2(Cc3ccccc31)c1ccccc1C(=O)N(C1CCCCC1)[C@H]2c1ccc(CO)cc1`, the z-score is -1.61 (inactive).

With `CN(C)C(=O)[C@]1(Cc2ccccc2CN=[N+]=[N-])N=C(c2ccc(OCCCO)cc2)O[C@@H]1c1ccccc1CN=[N+]=[N-]`, the z-score was -0.255 (inactive).

As for `O=C1c2ccccc2[C@](Cc2ccccc2I)(C(=O)NC2CC2)[C@H](c2ccc(CO)cc2)N1Cc1ccccc1`, the z-score is 0.192 (inactive).

Consider `COCCOC(=O)N1C(=O)[C@@]2(c3cc(C#CC4(O)CCCCCC4)ccc31)[C@H](c1ccc(O)cc1)N1[C@H](c3ccccc3)[C@H](c3ccccc3)OC(=O)[C@H]1[C@@H]2C(=O)Nc1nc2ccccc2s1`, for which the z-score is -0.369 (inactive).

For the compound `C=CCOC(=O)[C@H]1[C@@H]2C(=O)O[C@@H](c3ccccc3)[C@@H](c3ccccc3)N2[C@@H](c2ccc(OCCOC(=O)[C@@H]3C[C@@H]4C(=O)N5CCC[C@H]5C(=O)N4[C@@H]3c3cccc(OCCO)c3)cc2)[C@]12C(=O)Nc1ccccc12`, the z-score was 0.0706 (inactive).

For `C#CCN(CC=C(C)C)[C@H](CO)c1ccccc1`, the z-score is 0.333 (inactive).

Take `C=C[C@H](COC(C)=O)N(C(=O)OC(C)(C)C)S(=O)(=O)c1ccc(Br)cc1`: the z-score is 1.47 (inactive).

Consider `COc1ccc(C(O)C2C=CC3C(=O)N(c4ccccc4)C(=O)C3N2Nc2ccccc2F)cc1OCc1ccccc1` (centres undefined), for which the z-score is -0.994 (inactive).

On to `CCOC(=O)C1=CCC(c2ccc(C)cc2)N(S(=O)(=O)c2ccc(C)cc2)C1` (centres undefined), for which the z-score was -0.422 (inactive).

Consider `COCC(=C=CC[C@H](O)c1ccccc1OCCO)C[C@H](O)c1cc(Cl)cc(Cl)c1O`, for which the z-score was -0.628 (inactive).

With `COCCOC(=O)N1C(=O)[C@@]2(c3cc(C#CC4=CCCCC4)ccc31)[C@H](C(=O)Nc1nc3ccccc3s1)[C@H]1C(=O)O[C@H](c3ccccc3)[C@H](c3ccccc3)N1[C@@H]2c1ccccc1OCCO`, the z-score was 0.859 (inactive).

Take `CC(C)C[C@@H]1NC(=O)[C@H]2C[C@@H](C(=O)NCCCCCCN)[C@@H](c3ccc(O)cc3)N2C1=O`: the z-score was -0.11 (inactive).

With `COCCCNC(=O)[C@@]1(Cc2ccccc2)N=C(c2ccc(OCCCO)cc2)O[C@H]1c1ccccc1`, the z-score is 0.474 (inactive).

For `CN(C)C(=O)[C@]1(Cc2ccccc2N=[N+]=[N-])N=C(c2ccc(OCCCO)cc2)O[C@@H]1c1ccccc1`, the z-score was 0.677 (inactive).

On to `CN1C(=O)C2C=CC(C(O)c3ccccc3)N(Nc3ccccc3)C2C1=O` (centres undefined), for which the z-score was -1.79 (inactive).

Regarding `CCOC(=O)C[C@H]1[C@H](OC(=O)Cc2ccc3c(c2)OCO3)[C@@H](NC(=O)c2ccc(-c3ccccc3)cc2)c2cc(OCCCO)ccc2N1C(=O)Cc1ccc(OC)cc1`, the z-score was 1.09 (inactive).

Turning to `O=C1c2ccccc2[C@](Cc2ccccc2I)(C(=O)NC2CC2)[C@H](c2ccc(CO)cc2)N1C1CCCCC1`, the z-score is 0.257 (inactive).

Regarding `C=CCOC(=O)[C@@H]1[C@H]2C(=O)O[C@H](c3ccccc3)[C@H](c3ccccc3)N2[C@H](c2ccc(OCCOC(=O)[C@@H]3C[C@@H]4C(=O)N5CCC[C@H]5C(=O)N4[C@@H]3c3ccc(O)cc3)cc2)[C@@]12C(=O)Nc1ccc(I)cc12`, the z-score is 1.75 (inactive).

Source of the values: PubChem BioAssay.
